PPARg SRC-3 ag: PPARgamma agonists recruiting SRC-3 coactivator, primary screen, biochemical | Peroxisome proliferator-activated receptor gamma (Homo sapiens), P37231 | biochemical PPARgamma/SRC-3 coactivator recruitment assay | activation, % at 8 µM | 200,000 tested, 0.26% active | AID 731, 2007; in the data active means activation above about 23%;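 further: 0% = DMSO and 100% = reference agonist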
Target sequence (P37231 whole entry, looked up): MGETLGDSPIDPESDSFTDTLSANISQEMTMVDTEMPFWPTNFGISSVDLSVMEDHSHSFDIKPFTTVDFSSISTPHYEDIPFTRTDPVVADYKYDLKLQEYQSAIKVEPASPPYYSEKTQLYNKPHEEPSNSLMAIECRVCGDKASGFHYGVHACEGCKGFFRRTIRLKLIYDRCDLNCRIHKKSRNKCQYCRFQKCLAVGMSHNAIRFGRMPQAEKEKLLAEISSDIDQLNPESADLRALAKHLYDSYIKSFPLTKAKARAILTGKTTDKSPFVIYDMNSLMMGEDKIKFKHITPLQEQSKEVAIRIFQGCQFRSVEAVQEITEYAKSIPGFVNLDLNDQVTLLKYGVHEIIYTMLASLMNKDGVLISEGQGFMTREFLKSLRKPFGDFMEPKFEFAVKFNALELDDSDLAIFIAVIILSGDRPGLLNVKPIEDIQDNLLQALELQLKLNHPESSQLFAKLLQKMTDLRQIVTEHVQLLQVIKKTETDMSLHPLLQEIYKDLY
SRC3 TRFRET art: TR-FRET detection interference compounds, artefact control for PPARgamma SRC-3 recruitment agonists, biochemical, TR-FRET ratio; 99,000 tested, 0.39% active; TR-FRET ratio at 8 µM; TR-FRET artefact counter-screen, PPARgamma/SRC-3 format; hits give high values; AID 1048, 2008
PPARg SRC-1 ag: PPARgamma agonists recruiting SRC-1 coactivator, primary screen, biochemical; Peroxisome proliferator-activated receptor gamma (Homo sapiens), P37231; PPARgamma-SRC-1 coactivator recruitment biochemical assay; activation, % at 8 µM; 200,000 tested, 0.41% active; AID 631, 2007; in the data active means activation above about 19%;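 further: 0% = DMSO and 100% = reference agonist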
SRC1 TRFRET art: TR-FRET detection interference compounds, primary screen, artefact control for PPARgamma SRC-1 recruitment agonists, biochemical, TR-FRET emission ratio; TR-FRET detection artefact counter-screen; hits give high values; TR-FRET ratio at 8 µM; 99,000 tested, 0.34% active; AID 1051, 2008; in the data active means TR-FRET ratio above about 2300
SRC2 TRFRET art: TR-FRET signal artefacts, primary screen, artefact control for PPARgamma SRC-2 agonist project, biochemical; 200,000 tested, 0.4% active; AID 1049, 2008; TR-FRET ratio at 8 µM; TR-FRET artefact counter-screen; hits give high values
PPARg SRC2 recr: agonists of PPARg-SRC-2 recruitment, primary screen, biochemical, HTS; Peroxisome proliferator-activated receptor gamma (Homo sapiens), P37231; PPARgamma LBD-SRC-2 recruitment; activation, % at 8 µM; 200,000 tested, 0.34% active; AID 1032, 2008; in the data active means activation above about 22%;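 further: 0% = vehicle and 100% = reference agonist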
PPARg SRC2 ag: agonists of PPARgamma SRC-2 coactivator recruitment, confirmation, biochemical, HTS. 790 tested, 52% active. activation, % at 8 µM. shares compounds with PPARg SRC-3 ag. biochemical SRC-2 recruitment by PPARgamma; in the data active means activation above about 22%;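 further: 0% = vehicle alone and 100% = reference agonist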
PPARg SRC1 ag: PPARgamma agonists recruiting SRC-1 coactivator, confirmation, biochemical; AID 1300, 2008; PPARgamma–SRC-1 coactivator recruitment biochemical assay; shares compounds with PPARg SRC-3 ag; activation, % at 8 µM; 790 tested, 43% active; in the data active means activation above about 20%;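 further: 0% = vehicle wells and 100% = reference agonist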
PPARg SRC3 ag: PPARgamma-driven SRC-3 coactivator recruitment agonists, confirmation, biochemical | shares compounds with PPARg SRC-3 ag | biochemical PPARgamma-SRC-3 coactivator recruitment, agonist mode | activation, % at 8 µM | 790 tested, 29% active | AID 1301, 2008; in the data active means activation above about 24%;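 further: 0% = vehicle wells and 100% = reference agonist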
* marks the source's active call; other numbers are inactive results; nt = no result shown. An excerpt weighted towards active compounds, which were near 0.9% of everything screened. Unless noted, no stated cut-off is given here; in the data, active means TR-FRET ratio above about 2000; inactive means the rest.

SMILES	PPARg SRC-3 ag	SRC3 TRFRET art	PPARg SRC-1 ag	SRC1 TRFRET art	SRC2 TRFRET art	PPARg SRC2 recr	PPARg SRC2 ag	PPARg SRC1 ag	PPARg SRC3 ag
COc1ccccc1NC(=O)C/C(C)=N/NC(=O)COc1c(Br)cc(Br)cc1OC	3	1553	3	1710	1627	-2	nt	nt	nt
CC(=O)c1sc(NC(=O)C2COc3ccccc3O2)nc1C (stereo not drawn)	28*	nt	20*	nt	2016*	27*	24*	15	14
CC(C(=O)N1CCN(c2ccc(Cl)cc2)CC1)c1ncc(C(F)(F)F)cc1Cl (stereo not drawn)	-1	nt	1	nt	1469	3	nt	nt	nt
COc1ccc(-c2cc(-c3ccccc3)nc3ncnn23)cc1	-1	1563	-3	1632	1582	-4	nt	nt	nt
O=C(CSc1ncnc2c1oc1ccccc12)Nc1cccc(F)c1	43*	nt	25*	nt	1746	22*	30*	24*	20
CSc1ccccc1-c1nnc(-c2ccccc2)o1	9	nt	0	nt	1741	0	nt	nt	nt
CSc1nc2sc3c(c2c2nnnn12)CCCC3	70*	nt	45*	nt	2081*	20	50*	39*	26*
N=C1C(c2ccccc2)=C(O)CN1CCO	6	1509	13	1772	1649	6	nt	nt	nt
Cn1c(=O)cc(SCC(=O)NCCCN2CCOCC2)c2ccccc21	46*	nt	30*	nt	2011*	28*	13	8	9
Cc1cccc(CN2CCN(CC(=O)NCCCN3CCN(c4ccc(F)cc4)CC3)C2=O)c1	5	nt	2	nt	1486	15	nt	nt	nt
NC(N)=N/N=C/c1ccc(Br)cc1	5	1566	10	1941	1681	-1	nt	nt	nt
COc1ccc(-c2cn3cccnc3n2)cc1Br	0	1496	0	1584	1548	1	nt	nt	nt
COc1cccc(C2C(C(=O)c3cc4cccc(OC)c4o3)=C(O)C(=O)N2c2cc(C)on2)c1OC (stereo not drawn)	45*	nt	33*	nt	2236*	35*	41*	28*	26*
CCOC(=O)c1sc(NC(=O)c2ccco2)nc1-c1ccccc1	32*	nt	26*	nt	1718	4	32*	20	17
Cc1ccc(Cl)c2c1=NC(=O)C=2c1[nH]c(=S)[nH]c1O	5	1495	6	2123	1770	8	nt	nt	nt
COc1ccccc1NS(=O)(=O)c1cc(NC(=O)c2ccncc2)ccc1N1CCCC1	1	1671	7	1905	1668	0	nt	nt	nt
O=c1c(Cl)c(Nc2cccc(Cl)c2)cnn1-c1nc2ccccc2s1	4	2400*	9	2149	2092*	5	nt	nt	nt
Cc1ccc(OCC(=O)NNC(=O)CSc2ncnc3sc(C)c(C)c23)cc1	-1	1392	1	1797	1470	-2	nt	nt	nt
CCOc1cccc(C2C(C(=O)c3ccc(C)o3)=C(O)C(=O)N2c2nccs2)c1 (stereo not drawn)	22	nt	22*	nt	2000*	27*	13	8	8
O=C1N=c2ccccc2=C1c1sc(=S)n(NC(=O)c2cccc(O)c2)c1O	14	2060*	22*	2026	1790	12	35*	27*	22
CSc1ccc(S(=O)(=O)NCc2ccc(Cl)cc2Cl)cc1	-3	nt	-6	nt	1289	-8	nt	nt	nt

High-throughput results as filed in PubChem.
